The text below walks through data of PubChem BioAssay (NCI).

Where “and” joins values, the source holds several entries; their conditions need not be identical. Identical values can stand only once. About 83,000 compounds went through this panel and 20% of them were active in at least one assay; those are over-represented in the sample as a whole.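 Growth was measured after 48 h exposure to one concentration of compound in 96-well plates. Values under 10 count as active.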 Calls of active or inactive are those of the source.

The subject of the experiment is SNB-75 CNS. Nature of the experiment: NCI-60 one-dose screen, 48 h (100 = growth as untreated, 0 = no growth, -100 = all killed). The following applies: 10 µM unless noted.
As for `Cc1cc(Br)ccc1-n1cc(C#N)c(N)c1C(=O)c1ccc(Br)cc1`, the growth was 95.6% (inactive).
As for `CCCCCCN1C=C/C(=C\C(=O)n2ccc3ccccc32)c2ccccc21`, the figure is 65.8% (inactive); as for `Cc1ccc(CSC2=C(Cl)CN(c3ccc(Cl)cc3)C2=O)cc1`, 103% (inactive); as for `Clc1ccc(CSc2nnc(-c3ccc(Cl)cc3)n2-c2ccccc2)cc1`, -0.642% (active).
As for `NS(=O)(=O)c1ccc(CCn2c(-c3ccc(C(=O)O)cc3)nc(-c3ccccc3)c2-c2ccccc2)cc1`, the figure is 86.1% (inactive).
As for `CC(=C(c1ccc(OCCCN(C)C)cc1)c1ccc(OCCCN(C)C)cc1)c1ccc(Cl)cc1`, the figure is 75.8% (inactive); as for `CC[C@]12CC(C(=O)OC)=C3Nc4ccccc4[C@@]34CCN(C14)[C@@H]1c3cc4c(cc3O[C@@H]1[C@H]2O)NC1=C(C(=O)OC)C[C@@]2(CC)C3N(CC[C@@]143)C[C@H]1O[C@H]12` (stereo partly drawn), -4.96% (active); as for `Cc1ccc(-c2csc(N/N=C/c3cccs3)n2)cc1`, 81.9% (inactive).
Consider `CN1CCC[C@]2(C)[C@H]3CC[C@@H]4[C@@H]5[C@H]6OC[C@@]5(CCC6(C)C)CC[C@@]4(C)[C@]3(C)CC[C@H]2C1(C)C`, for which the growth was 89.1% (inactive).
To `O=S(=O)(Oc1ccc(-c2cn3ccoc3n2)cc1)c1cccc(C(F)(F)F)c1` belongs 96.3% (inactive); to `CC(Nc1c(C#N)cnc2ccc(-c3cncc(-c4n[nH]c(=O)o4)c3)cc12)c1ccccc1` (stereo not drawn), 7.1% (active); to `C#CCN(C)CCCOc1ccc(NC(=O)CCCCCCCCC(=O)NO)cc1Cl`, 63.4% (inactive).
To `CCCc1cc2cc(-n3nc(CC)c4c3CC(C)(C)CC4=O)cc(NC3CCC(O)CC3)c2c(=O)[nH]1` (stereo not drawn) belongs -6.85% (active).
As to `O=C(CN1CCN(c2cc(=O)[nH]c3ccc(F)cc23)CC1)N(c1ccccc1)c1ccccc1`, the growth was 71.3% (inactive).
To `CN1CCN(c2ccc(Nc3nc(NCCCNS(=O)(=O)c4cccc(F)c4)c4sccc4n3)cc2)CC1` belongs 82.1% (inactive); to `COc1ccc(C(=NNS(=O)(=O)c2ccc(C)cc2)c2ccccc2)cc1OC`, 90.4% (inactive).
As for `COc1ccc(/C=N/NC(=O)c2c(N)nn(C)c2Nc2ccccc2)cc1Oc1ccccc1`, the figure is 88.2% (inactive); as for `C#C[C@]1(O)CC[C@H]2[C@@H]3CC=C4c5sc(NCc6ccccc6)nc5CC[C@]4(C)[C@H]3CC[C@@]21C`, 23.5% (inactive).
To `Cc1cc(NS(=O)(=O)c2ccc(NC(=O)CSc3nc4ccccc4c(=O)n3-c3ccccc3)cc2)no1` belongs 77.3% (inactive); to `CC(C)NC(=O)c1cc(-c2ccc(NC(=O)Nc3ccc(F)c(C(F)(F)F)c3)cc2)nc2cccnc12`, 80% (inactive).
Turning to `CCOC(=O)c1cccnc1Nc1ccc(NC(=O)Nc2ccc(Cl)c(C(F)(F)F)c2)cc1`, the growth is 106% (inactive).
To `O=C(CSc1nc2ccccc2c(=O)n1-c1ccc(S(=O)(=O)Nc2ccc(Cl)nn2)cc1)Nc1ccc(S(=O)(=O)Nc2ccc(Cl)nn2)cc1` belongs 96.1% (inactive); to `COc1cc(-c2nc(-c3ccccc3)[nH]c2-c2ccnc(NCCCNS(=O)(=O)c3ccc(C(F)(F)F)cc3)n2)ccc1Cl`, 58.6% (inactive) and 67.5% (inactive); to `Cc1csc(/N=C(N)/N=C(\N)c2cccc(C#N)c2)n1`, 59.5% (inactive).
Turning to `CC[C@]12C=CCN3CC[C@]4(C(=C(C(=O)OC)C1)Nc1cc5c(cc14)[C@@H]1[C@H](O5)[C@@H](O)[C@@]4(CC)CC(C(=O)OC)=C5Nc6cc(O)ccc6[C@@]56CCN1C46)C32` (stereo partly drawn), the growth is -2.38% (active).
For `COc1ccc(OC)c(CCn2cncc2-c2c[nH]c3ccc(Cl)cc23)c1`, the growth is 21.4% (inactive).
To `Cc1ccc(-c2cc3nc(C(Cl)Cl)nc(-c4ccc(S(=O)(=O)N(C)C)cc4)n3n2)cc1` belongs 108% (inactive); to `CC1=C(C)C(=O)C(Nc2cccc(C(=O)OC(C)(C)C)c2)=C(Cl)C1=O`, 58.4% (inactive).
To `COC(=O)c1ccc(NC2=C(Cl)C(=O)C(C)=C(C)C2=O)cc1` belongs 64.5% (inactive); to `Cc1nc(/N=C(N)/N=C(\N)c2cccc(Br)c2)sc1C`, 62.9% (inactive); to `COC(=O)c1cccc(NC2=C(Cl)C(=O)c3nc(C)ccc3C2=O)c1`, 119% (inactive).
As for `CN(C)c1ccc(/C=N/Nc2nc(N/N=C/c3ccc(N(C)C)cc3)nc(N3CCCCC3)n2)cc1`, the figure is 101% (inactive); as for `OCC(Nc1ncnc2ccc(-c3cnc4cnccn34)cc12)c1ccccc1` (stereo not drawn), 85.6% (inactive).
